Screening results as filed in PubChem.
The full list was thinned out, with hits kept by preference.
FBPA Giardia inh – Giardia lamblia aldolase inhibition. A8B2U2. purified Giardia FBPA. Potency, µM (top dose mostly 59.6 µM), usual class: inhibitors. 0.71% of 290,000 active. AID 2451; also: nearly all actives have a fitted effect of over 55% in size
Target sequence (A8B2U2 whole entry, looked up): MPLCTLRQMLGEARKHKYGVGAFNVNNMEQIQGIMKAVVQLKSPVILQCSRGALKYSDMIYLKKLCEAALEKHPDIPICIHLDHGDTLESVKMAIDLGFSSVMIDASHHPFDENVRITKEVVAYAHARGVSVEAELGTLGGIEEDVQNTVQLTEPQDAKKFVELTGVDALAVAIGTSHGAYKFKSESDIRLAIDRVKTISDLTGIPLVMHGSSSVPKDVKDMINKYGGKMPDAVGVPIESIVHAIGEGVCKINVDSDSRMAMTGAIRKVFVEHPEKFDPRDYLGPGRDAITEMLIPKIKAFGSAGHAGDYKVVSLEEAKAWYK
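Giardia FBPA (40 nM reagent) was preincubated 10 min at RT with compound (up to 57.5 uM final), then substrate plus GAPDH/TPI/NAD/arsenate coupling system with diaphorase/resazurin was added; resorufin fluorescence (525/598 nm) was read after 20 min.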
LmPK inh – blocks Leishmania mexicana pyruvate kinase activity | Q27686 | purified LmPK, Kinase-Glo ATP luminescence, 1 h | Potency, µM (highest dose often 57.5 µM), usual class: inhibitors | 0.37% of 290,000 active
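Kinase-Glo luminescence read after 1 h RT reaction of 0.1 nM LmPK with 0.5 mM PEP and 0.1 mM ADP. Activity scaled between uninhibited and enzyme-free controls.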
Shiga inhibitor – blocks Shiga toxin action in Vero cells | Vero cells, Shiga toxin protein synthesis inhibition reporter | inhibition, % at 38.7 µM | 9.2% of 290,000 active | AID 2315; in the data active = inhibition mostly above about 28%, no sharp cut-off; inactive = mostly below about 43%
RE007 growth inh – less growth of the S. pombe RE007 Vpr strain. S. pombe RE007 Vpr strain, BacTiter-Glo ATP luminescence, 24 h. 0.21% of 360,000 active. AID 651644. Potency, µM (top dose mostly 92.2 µM), usual class: inhibitors; active = well fitted falling curve with a large enough effect; inconclusive = small, poorly fitted or top-dose-only effect; inactive = no such curve, though single readings can be large or run the other way; also: nearly all actives have a fitted effect of over 50% in size
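Fission yeast RE007 carrying one integrated HIV-1 vpr copy, seeded at OD 0.01 in PMG+AL medium with 23 nL pinned compound. Grown 24 h at 30 degrees; viability read by BacTiter-Glo luminescence after 5 min.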
Tb PYK inh – T. brucei pyruvate kinase inhibition; Potency, µM (titrated, usually from 76.8 µM), most hits filed as inhibitors; TbPYK enzyme, Kinase-Glo Plus ATP luminescence, 45 min; Q57TT1; 0.12% of 410,000 active; also: nearly all actives have a fitted effect of over 50% in size
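Screened from lowest to highest concentration, compounds were pinned into TbPYK/substrate mixtures, and ADP (130 uM final) was added. Plates sat at room temperature for 45 min prior to Kinase-Glo Plus detection by luminescence.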
Cycloheximide cs – counter-screen for Shiga toxin inhibitors: cycloheximide protein synthesis inhibition. cell reporter, cycloheximide protein synthesis inhibition counterscreen. max response, %. 12% of 300,000 active; in the data active = max response mostly above about 13%, no sharp cut-off; inactive = mostly below about 14%; also: read at 38.3 µM for the half of the compounds with a filed dose
Each line names hits and unclear results; the compound was inactive in the other large screens. Unless noted, calls follow the shape of the dose curve; as a rule, active = well fitted curve in the direction sought with a large enough effect; inconclusive = small, poorly fitted or top-dose-only effect, or another doubt; inactive = no such curve, though single readings can be large; an effect the other way counts as inactive or inconclusive.

COc1ccc(N=Cc2c(O)c3ccccc3n2C(C)=O)cc1	FBPA Giardia inh inconclusive, RE007 growth inh inconclusive, Cycloheximide cs 14.4
Cc1ncoc1C(=O)Nc1cccc(Cl)c1	Shiga inhibitor 100, Cycloheximide cs 63
COc1ccc(C2C(C(=O)c3cccs3)=C(O)C(=O)N2Cc2cccnc2)cc1OC (configuration not stated)	Shiga inhibitor 110.4, Cycloheximide cs 37.8
CCCc1[nH]nc2c1C(c1ccc(OCCN3CCOCC3)c(OC)c1)C(C#N)=C(N)O2 (configuration not stated)	Shiga inhibitor 54, Cycloheximide cs 49
FC(F)(F)Oc1ccc(NC2=NCCCS2)cc1	Shiga inhibitor 39, Cycloheximide cs 33
Nc1cc(-c2cccc([N+](=O)[O-])c2)[nH]n1	Cycloheximide cs 16
O=C(Nc1ccc(Cl)c(C(F)(F)F)c1)c1nc2ccccc2nc1N1CCCCC1	none (no result: FBPA Giardia inh, LmPK inh, Shiga inhibitor, RE007 growth inh, Cycloheximide cs)
O=C(O)/C=C/C(=O)Nc1nc(-c2ccc3ccccc3c2)cs1	none (no result: FBPA Giardia inh, LmPK inh, Shiga inhibitor, Cycloheximide cs)
Cc1ccc(C(=O)N/N=C\c2cccc(OC(=O)c3cccc(F)c3)c2)cn1	Shiga inhibitor 43.4, Cycloheximide cs 19.9
CSc1ccccc1-c1nnc(-c2ccc(Cl)c(Cl)c2)o1	none
CCOC(=O)c1snc(C(=O)NC2CCCCC2)c1N	Shiga inhibitor 160.6, RE007 growth inh inconclusive, Cycloheximide cs 24.4
Cc1csc(N/N=C/c2ccccc2F)n1	Shiga inhibitor 56, Cycloheximide cs 38
Cc1cc(C)cc(NC(=O)c2cccnc2)c1	none
COc1cc(/C=C(\C#N)c2nc3ccccc3[nH]2)ccc1OCc1ccc(F)cc1	none (no result: FBPA Giardia inh, LmPK inh, Shiga inhibitor, RE007 growth inh, Cycloheximide cs)
Oc1ccc(N=Nc2ccc3ccccc3c2)cc1	RE007 growth inh inconclusive, Cycloheximide cs 40.3 (no result: Shiga inhibitor)
Cc1cc(=O)oc2cc(NC(=O)c3ccccc3Cl)ccc12	Shiga inhibitor 86, Cycloheximide cs 40 (no result: FBPA Giardia inh)
CCC(=O)n1nc(-c2ccc(OC)cc2)nc1SC	Shiga inhibitor 42, Cycloheximide cs 30
CCCOC1CCCN(C(=O)c2ccc(OC3CCN(C(=O)CCOC)CC3)cc2)C1 (configuration not stated)	Cycloheximide cs 16 (no result: FBPA Giardia inh)
CC(=O)c1c(C)oc2c1C(=O)c1ccccc1C2=O	FBPA Giardia inh inconclusive, RE007 growth inh inconclusive
COc1ccc(NC(=O)c2ccco2)c([N+](=O)[O-])c1	Shiga inhibitor 35, Cycloheximide cs 20
Cc1ccccc1Cn1c2ccccc2c2cnn(CC(=O)NCCCc3ccccc3)c(=O)c21	none (no result: FBPA Giardia inh, LmPK inh, Shiga inhibitor, RE007 growth inh, Cycloheximide cs)
O=C(c1ccc(-c2ccc(Cl)cc2Cl)o1)N1CCOCC1	Shiga inhibitor 80, Cycloheximide cs 42
CCc1ccc(NC(=O)c2ccc3ncsc3c2)cc1	Shiga inhibitor 67.6, Cycloheximide cs 44.0 (no result: FBPA Giardia inh, RE007 growth inh, Tb PYK inh)
CCC(=O)N1c2ccc(S(=O)(=O)NC3CCCCC3)cc2CC1C (configuration not stated)	Cycloheximide cs 31
O=C(CCn1c(=O)c2cccn2c2cccnc21)N1CCN(c2ccc(F)cc2)CC1	none (no result: FBPA Giardia inh, LmPK inh, Shiga inhibitor, RE007 growth inh, Cycloheximide cs)
Nc1cc(N)cc(C(=O)Nc2ccc3c(c2)C(=O)NC3=O)c1	none
Nc1ncnc2c1ncn2[C@@H]1O[C@H](COP(=O)(O)OP(=O)(O)O)[C@@H](O)[C@H]1O	none (no result: LmPK inh, Shiga inhibitor, RE007 growth inh, Tb PYK inh, Cycloheximide cs)
COC(=O)c1ccc(N2CCCCC2)c(N)c1	Shiga inhibitor 100, Cycloheximide cs 57
O=C(/C=C/c1ccco1)Nc1ccccc1C(=O)Nc1cccc(C(=O)O)c1	none
CCN1C(=O)CSC1=Nc1ccc(C(=O)O)cc1	none (no result: Shiga inhibitor)
COc1ccc(-c2nc3cc([N+](=O)[O-])ccc3o2)cc1	Shiga inhibitor 99, Cycloheximide cs 40
Cc1ccccc1OCC(=O)Nc1ccc2nc(SCc3ccccc3)sc2c1	none (no result: FBPA Giardia inh, LmPK inh, Shiga inhibitor, RE007 growth inh, Cycloheximide cs)
OCCOc1ccc(C2=NCCO2)cc1	Cycloheximide cs 15
CCCS(=O)(=O)N1CC(=O)N(c2ccc(C)cc2C)C(C)(C(=O)NC2CCCCCC2)C1 (configuration not stated)	none (no result: FBPA Giardia inh, LmPK inh, Shiga inhibitor, RE007 growth inh, Cycloheximide cs)
CC(C)NC(=S)N/N=C/c1cccs1	none
O=C(/C=C/c1ccccc1)C1C(=O)c2ccccc2C1=O	Shiga inhibitor 42, Cycloheximide cs 33
Cc1nn(-c2ccccc2)c2c1N(CC(=O)NCc1ccc(N(C)C)cc1)C(=O)CS2	none (no result: FBPA Giardia inh, LmPK inh, Shiga inhibitor, RE007 growth inh, Cycloheximide cs)
O=C(Nc1ccc2cn[nH]c2c1)c1ccccc1F	Shiga inhibitor 40, Cycloheximide cs 60
O=C(/C=C/c1ccco1)NC(=S)Nc1nc(-c2ccc(Cl)cc2)cs1	none
